The structures appear in SMILES notation. Records with an inconclusive call do not appear. Unmarked numbers belong to inactive results. Activity calls are given as the source filed them. The call rests on the fitted dose curve; in most records, active means well fitted cell-killing curve with a large enough effect; inconclusive means small, poorly fitted or top-dose-only effect, or effect the other way; inactive means no such curve, though single readings can be large or run the other way.

Assay [1] in a line: Viability qHTS for spleen associated tyrosine kinase inhibitor (SYKi) naive MV4-11 cells (AID 1963823). Further: nearly all actives have a fitted effect of over 40% in size. The essentials: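 SYK inhibitor-naive MV4-11 cells, 500 per well, exposed to compounds for 72 hr at 37 C, 5% CO2. Viability read as CellTiter-Glo luminescence after 10 min at room temperature.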
Assay [2] in a line: Viability qHTS for spleen associated tyrosine kinase inhibitor (SYKi) drug resistant MV4-11 cells (AID 1963824). Further: nearly all actives have a fitted effect of over 35% in size. Summed up: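 CellTiter-Glo luminescence, read 10 min after reagent addition, reports viability after a 72 hr compound exposure. Cells are an MV4-11 line made resistant to SYK inhibition, seeded at 500 per well onto compound-containing plates.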
Potency means the concentration at half of the fitted maximal effect.

Take `C=C1C2(CCC(=O)OC2(C)C)CC(OC(=O)/C(C)=C/C)C2(C)C13OC14C(=O)OC(C)(C(=O)C12C(=O)OC4C)C3OC(C)=O` (stereo not drawn): the Potency result in assay [1] and in assay [2] was “inactive” each time.
On to `C=CC(C)(C)C12Nc3c(ccc4c3OC(C)(C)C=C4)C1(O)CC1C(=O)N3CCCC3C(=O)N12` (stereo not drawn), for which the Potency result in assay [1] is “inactive”. Besides, the Potency in assay [2] is 4.47 µM (active).
As for `C[C@@H]1C(=O)O[C@H]2CC34[C@H]5C[C@@H](C(C)(C)C)C36[C@@H](OC(=O)[C@@H]6O)OC4(C(=O)O5)[C@]21O` (stereo partly drawn), the Potency result in assay [1] and in assay [2] was “inactive” in each case.
Regarding `COC(=O)c1ccccc1O[C@@H]1O[C@H](CO[C@@H]2OC[C@@H](O)[C@H](O)[C@H]2O)[C@@H](O)[C@H](O)[C@H]1O`, the Potency entry in assay [1] and in assay [2] was “inactive” throughout.
Turning to `Nc1nc(COC(=O)c2ccc([N+](=O)[O-])cc2)nc(Nc2ccccc2)n1`, the Potency result in assay [1] and in assay [2] was “inactive” throughout.
With `CN(C)c1cc2c(Nc3ccc4c(cnn4Cc4ccccc4)c3)ncnc2cn1`, the Potency in assay [1] is 8.2 µM (active); in assay [2], 9.2 µM (active).
Take `CC(C)(C(=O)NCC(F)(F)C(F)(F)F)C(=O)NC1C(=O)Nc2ccccc2-c2ccccc21` (stereo not drawn): the results for the Potency in assay [1] and in assay [2] were 14.6 µM (active) and 13 µM (active), respectively.
Taken in the same sequence, the figures for `COC1CC(=O)C23C(=O)NC(CC(C)C)C2C(C)C(C)=CC3/C=C(\C)CCC(O)C1O` (stereo not drawn) were 1.42 µM (active) and 1.78 µM (active).
As to `COc1cc(/C=C/C(=O)OC[C@H]2O[C@@H](OC3CC(C)=C(C(=O)O)C(C)(C)C3)[C@H](O)[C@@H](O)[C@@H]2O)cc(OC)c1O` (stereo partly drawn), the Potency result in assay [1] and in assay [2] was “inactive” each time.
On to `COc1cc(O)cc(O[C@@H]2O[C@H](CO)[C@@H](O[C@@H]3OC[C@](O)(CO)[C@H]3O)[C@H](O)[C@H]2O)c1OC`, for which the Potency entry in assay [1] and in assay [2] was “inactive” throughout.
Turning to `CNC(=S)NS(=O)(=O)c1cc(CCNC(=O)c2cc(Cl)ccc2OC)ccc1OC`, the Potency entry in assay [1] and in assay [2] was “inactive” throughout.
For `Cc1nnsc1C(=O)Nc1ccc(-n2nc(C(F)(F)F)cc2C(F)(F)F)cc1`, the figures for the Potency in assay [1] and in assay [2] were 18.4 µM (active) and 16.4 µM (active), respectively.
Consider `C[C@@H]1O[C@@H](O[C@H]2[C@H](O[C@H]3[C@H](O)[C@@H](C(=O)O)O[C@@H](O[C@H]4CC[C@@]5(C)C(CC[C@]6(C)C5CC[C@]57OC[C@@]8(CCC(C)(C)CC85)[C@H](O)C[C@]76C)C4(C)C)[C@@H]3O[C@@H]3O[C@H](CO)[C@@H](O[C@@H]4OC[C@@H](O)[C@H](O)[C@H]4O)[C@H](O)[C@H]3O)O[C@H](CO)[C@H](O)[C@@H]2O)[C@H](O)[C@H](O)[C@H]1O` (stereo partly drawn), for which, in assay [1], the viability (% of control) is 77.6% [at 9.25 µM]. Besides, the viability, % of control in assay [2] was 94.7% [at 9.25 µM].
For `CC(C)=CCC/C(C)=C/CC/C(C)=C/COC1OC(COC2OCC(OC3OCC(O)C(O)C3O)C(O)C2O)C(O)C(OC2OC(C)C(OC3OC(C)C(OC4OCC(OC5OC(C)C(O)C(O)C5O)C(O)C4O)C(O)C3O)C(O)C2O)C1O` (stereo not drawn), the viability (% of control) in assay [1] is 70.7% [at 9.25 µM]. Besides, in assay [2], the viability, % of control was 96.7% [at 9.25 µM].
On to `CC[C@H](C)[C@H](NC(=O)[C@H](Cc1ccc(O)cc1)NC(=O)[C@@H](N)C(C)C)C(=O)N[C@@H](Cc1cnc[nH]1)C(=O)N1CCC[C@H]1C(=O)N[C@@H](Cc1ccccc1)C(=O)O`, for which the viability (% of control) in assay [1] was 98.9% [at 4.97 µM]. Besides, the viability, % of control in assay [2] was 102% [at 4.97 µM].
On to `CC(C)CC1(C(=O)OCc2ccc(O[C@@H]3O[C@H](CO)[C@@H](O)[C@H](O)[C@H]3O)cc2)CC(=O)OC(C(=O)O)CC(=O)OCC2OC(O1)C(OC(=O)/C=C/c1ccc(O)cc1)C(O)C2O` (stereo partly drawn), for which the viability (% of control) in assay [1] was 90.4% [at 9.25 µM]. Further, the viability, % of control in assay [2] was 89.5% [at 9.25 µM].
`COC1=Cc2c(nc3n(c2=O)C(C)C(=O)NC3(O)C(C)C)OC=C1` (stereo not drawn): the Potency entry in assay [1] and in assay [2] was “inactive” throughout.
As to `CC1(C)CC2C=C(C(=O)O)C3COC(=O)C(O)(CO)C23C1` (stereo not drawn), the Potency result in assay [1] and in assay [2] was “inactive” in each case.
As for `CCC(C)C(=O)O[C@@H]1[C@@H](O)[C@@H](O[C@H]2O[C@H](CO)[C@@H](O)[C@H](O)[C@H]2O)O[C@H](CO)[C@H]1O` (stereo partly drawn), the Potency entry in assay [1] and in assay [2] was “inactive” throughout.
Turning to `C[C@@H]1CC[C@]2(C(=O)OC3OC(CO)C(O)C(O)C3O)CC[C@]3(C)C(=CCC4[C@@]5(C)CC[C@H](O)[C@](C)(C(=O)O)C5CC[C@]43C)C2[C@]1(C)O` (stereo partly drawn), the Potency entry in assay [1] and in assay [2] was “inactive” each time.
Turning to `CC1CCC2(C(=O)O)CCC3(C)C(=CCC4C5(C)CCC(O)C(C)(C(=O)O)C5CCC43C)C2C1(C)O` (stereo not drawn), the Potency result in assay [1] and in assay [2] was “inactive” in each case.
As for `Oc1cccc(Nc2ccnc3[nH]c4ccccc4c23)c1`, the Potency was 1.84 µM (active) in assay [1] and 2.31 µM (active) in assay [2].
Take `CC(C)C(C#N)O[C@@H]1O[C@H](CO[C@@H]2O[C@@H](C)[C@H](O)[C@@H](O)[C@H]2O)[C@@H](O)[C@H](O)[C@H]1O` (stereo partly drawn): the Potency entry in assay [1] and in assay [2] was “inactive” in each case.
Regarding `COc1cc(CCC2=NN=C(NC(=O)c3ccc(N4C[C@@H](C)N[C@@H](C)C4)cc3)C2)cc(OC)c1`, the Potency in assay [1] was 0.461 µM (active); in assay [2], 1.46 µM (active).

(Values after PubChem BioAssay (NCATS).)
